The list is not random: actives were taken first. Their share in the collection is about 11%.
VP16 counter: inhibits Gal4-VP16 luciferase reporter, ROR gamma counter-screen; AID 2546; 310,000 compounds, 3.5% hits; Drosophila S2 Gal4-VP16 UAS-luciferase, luminescence, 20 h; Potency, µM (titrated, usually from 53.6 µM), for the others: at the highest dose activity, negative = inhibition, hits mostly inhibitors;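 also: Gal4-VP16 expression switched on by copper sulfate through the metallothionein promoter; potency is read from the fitted curve at half-maximal effect; % is scaled to controls: 0 for no effect and ±100 for the full control effect; nearly all actives have a fitted effect of over 50% in size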
IL1B secr inh: inflammasome signaling inhibition, IL-1 beta readout | THP-1 LPS/ATP IL-1B secretion, AlphaLISA, 16 h; hits give low values | activity change, % at 57.5 µM | 360,000 compounds, 4.7% hits; in the data active = activity change below about -50%; inconclusive = mostly about -30% to -49%; also: % is scaled to controls: 0 for no effect and ±100 for the full control effect
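THP-1 cells pretreated 1 hr with compounds (up to 57.5 uM final), then stimulated with LPS (250 ng/mL final) plus ATP (1.25 mM final); secreted IL-1B measured by AlphaLISA after 16 hr, decreased signal indicating inhibition.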
SW480 rereplic: induces DNA re-replication in SW480 colon adenocarcinoma cells. 340,000 compounds, 1.8% hits. SW480 DNA re-replication, Hoechst DNA content imaging, 48 h. Potency, µM (series often up to 46.1 µM), for inactives: top-dose re-replication activation, usual class: activators; also: potency is read from the fitted curve at half-maximal effect; % of control where 0% means no effect; nearly all actives have a fitted effect of over 55% in size
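Treated cells incubate 48 hr (37 C, 5% CO2), are stained 40 min with Hoechst, and nuclear fluorescence is enumerated; a rise in nuclei with high DNA signal marks re-replication.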
MCF10A rereplic: induces DNA re-replication in MCF 10a normal breast cells. AID 624296. MCF 10A DNA re-replication, Hoechst nuclear intensity, 48 h. Potency, µM (highest dose often 46.1 µM), inactives show at the top dose activity, positive = re-replication, hits mostly activators. 350,000 compounds, 2.9% hits; also: potency is read from the fitted curve at half-maximal effect; % of control where 0% means no effect; nearly all actives have a fitted effect of over 50% in size
RORg inh: ROR gamma (mouse) transcription inhibition; P51450; 310,000 compounds, 5.4% hits; AID 2551; Potency, µM (top dose mostly 53.6 µM), for inactives: at the highest dose activity change, negative = inhibition, hits mostly inhibitors; Drosophila S2 Gal4-RORgamma UAS-luciferase reporter, 20 h; also: potency is read from the fitted curve at half-maximal effect; % is scaled to controls: 0 for no effect and ±100 for the full control effect; nearly all actives have a fitted effect of over 60% in size
Target sequence (P51450 whole entry, looked up, the tested form may be a part): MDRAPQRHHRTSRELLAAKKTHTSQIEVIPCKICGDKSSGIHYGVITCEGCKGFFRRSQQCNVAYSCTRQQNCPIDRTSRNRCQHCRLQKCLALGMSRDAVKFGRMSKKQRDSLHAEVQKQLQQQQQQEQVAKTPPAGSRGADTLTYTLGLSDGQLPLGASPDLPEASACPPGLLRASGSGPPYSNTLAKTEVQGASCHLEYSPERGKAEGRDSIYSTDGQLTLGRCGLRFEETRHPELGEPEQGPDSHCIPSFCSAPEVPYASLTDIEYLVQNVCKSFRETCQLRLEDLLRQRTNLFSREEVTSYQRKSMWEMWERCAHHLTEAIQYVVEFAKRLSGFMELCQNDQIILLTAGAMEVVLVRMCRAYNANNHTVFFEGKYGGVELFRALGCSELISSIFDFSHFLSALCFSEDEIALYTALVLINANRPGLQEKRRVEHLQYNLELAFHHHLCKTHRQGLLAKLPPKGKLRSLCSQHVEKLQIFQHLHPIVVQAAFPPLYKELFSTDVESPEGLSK
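Read-out: Photinus luciferase luminescence; inhibitors lower reporter signal. Insect Schneider cells with Gal4-ROR gamma fusion under metallothionein promoter, UAS reporter; 700 uM final copper sulfate induction, 20 hr, ambient temperature.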
Numbers without * were called inactive; ? = inconclusive; . = not tested or not shown; [ ] = remark or other dose. Unless noted, calls follow the shape of the dose curve; as a rule, active = well fitted curve in the direction sought with a large enough effect; inconclusive = small, poorly fitted or top-dose-only effect, or another doubt; inactive = no such curve, though single readings can be large; an effect the other way counts as inactive or inconclusive.

SMILES | VP16 counter | IL1B secr inh | SW480 rereplic | MCF10A rereplic | RORg inh
Cc1cc(Nc2nc3ccccc3nc2Cl)n(-c2ccc([N+](=O)[O-])cc2)n1 | -5% | -87* | 8% | 3% | 5%
CC(=O)c1c(C)[nH]c(C2=NNC(=NC(C)(C)C)SC2)c1C | ? | -21 | 2% | 8% | ?
CSCCC(NC(=O)CCC(=O)OCC(=O)[C@@]1(O)CCC2[C@@H]3CCC4=CC(=O)C=C[C@]4(C)C3[C@@H](O)C[C@@]21C)C(=O)O (stereo not given in full) | 6% | -55* | 3% | -1% | 1%
N#C/C(=C\C=C\c1ccccc1[N+](=O)[O-])C(=O)NCc1ccccc1 | ? | -102* | 21µM* | 3.7µM* | 14µM*
O=C1CN(S(=O)(=O)c2cc(Br)ccc2Br)CCN1 | . | 26 | -8% | 2% | .
N=C1C(c2ccccc2)=C(O)CN1c1ccc2c(c1)OCO2 | -5% | 0 | 2% | 16µM* | 16%
CCCOc1ccc(-c2nc(N3CCN(C)CC3)c3ccccc3n2)cc1 | -13% | -20 | ? | ? | -22%
O=C(c1cc([N+](=O)[O-])ccc1Cl)N1CCN(c2ccccn2)CC1 | -17% | -13 | ? | -6% | -2%
CCCCN1Cc2cc(C(=O)c3cc(F)ccc3O)cnc2NC1=O | 5% | -57* | 6% | ? | 19%[10 µM]
Cc1ccc(C(=O)/C=C\C(=O)c2ccc(C)cc2)cc1 | 10µM* | -62* | ? | ? | -94%
CCC(c1nc2ccccc2c(=O)n1-c1nc2ccccc2s1)N1C(=O)c2ccccc2C1=O (stereo not given) | ? | -5 | 7.3µM* | -50% | -9%
COc1ccc(/C=N/Nc2nc(Nc3ccccc3)nc(N3CCCCC3)n2)c(OC)c1 | 11µM* | -14 | 2% | -7% | 3.2µM*
NCCC(=O)N[C@H](Cc1cnc[nH]1)C(=O)O | 4% | . | . | . | -24%
CC1=C(c2ccccc2)C(O)(c2ccccc2)C(C)C1=O (stereo not given) | . | 57 | ? | 21µM* | .
O=C(O)c1ccc(/C=C2/SC(=S)N(Cc3ccccc3)C2=O)cc1 | 7% | 20 | -7% | 23% | 38%
CC(C)=CCC/C(C)=C/CNC(=O)CC1C[C@H](C(=O)N2CCCCC2)[C@@]2(C)c3[nH]c4ccccc4c3CCN2C1=O (stereo not given in full) | . | 62 | -51% | ? | .
COc1ccc2c(c1)Cc1sc(NC(=O)c3ccccc3)nc1-2 | -26% | -4 | -5% | ? | 11µM*
CCOCCCNC(=O)c1cc2c(-c3ccc(Cl)cc3)nn(C)c2s1 | -9% | -17 | 18% | 9% | -31%
O=C(COc1ccccc1)NNc1nc2c(F)cccc2s1 | -2% | 33 | -2% | 0%[9.22 µM] | 5µM*
Cc1cc(C(C)(C)CC(C)(C)C)ccc1OCCOCC[N+](C)(C)Cc1ccccc1 | 18µM* | 23 | -63% | ? | ?
CCOc1cc(CNc2ccc(S(N)(=O)=O)cc2)cc(Cl)c1OC | 0% | -10 | ? | 4% | 40%
Cc1ccc(OCC(=O)N/N=C/C=C/c2ccco2)c(Br)c1 | . | 0 | 16µM* | ? | .
Cc1c(C(=O)NCc2ccc(F)cc2)sc(=O)n1Cc1ccc(Cl)c(Cl)c1 | . | -86* | . | . | .
Cc1ccc(NC(=O)NCC2CCN(Cc3cccc(Cl)c3)CC2)cc1Cl | -24% | -100* | -6% | ? | 20µM*
CCc1ccccc1NC(=S)N(CCN(C)C)Cc1cccs1 | 2%[10 µM] | -13 | 0% | 0% | 11µM*
SMILES | VP16 counter | IL1B secr inh | SW480 rereplic | MCF10A rereplic | RORg inh
CCN(CC)CCn1c2c(c(SCC(=O)Nc3ccccc3Cl)nc1=O)CCC2 | . | -52* | -3% | 0% | .
O=C(N/N=C/c1ccc(Br)s1)c1cccnc1 | 16µM* | -5 | -5% | -2% | 1.3µM*
O=C(CN(Cc1ccccc1Cl)C(=O)c1csnn1)NCc1ccccc1 | -7% | -1 | -5% | -14% | -2%
COc1ccc(C2=NN(C(=O)CCC(=O)O)C(c3ccccc3OC)C2)cc1 (stereo not given) | 3% | 30 | -11% | ? | -4%
CC1(C)CC2C1CC[C@]1(C)CCC3C(C(=O)O)CC(=O)O[C@]32C1 (stereo not given in full) | 2% | . | . | . | -4%
CC(C)Nc1cc(C(F)(F)F)nc(-c2ccccn2)n1 | 6.3µM* | -16 | -5% | 0% | 1µM*
O=C(O)c1ccc(NC(=S)NC(=O)c2cccc(COc3ccccc3)c2)cc1 | 4% | -54* | -20% | -1% | 41%
CCOC(=O)[C@]12CCCC=C1N(Cc1ccccc1)C(=O)[C@H](CC(=O)N1CCN(C(=O)c3ccco3)CC1)C2 | . | 2 | . | . | .
COc1cc2c(cc1OC)C(C)N(S(=O)(=O)c1ccc(Cl)nc1)CC2 (stereo not given) | 4% | 22 | 3% | -4% | 0%
COc1cc(C(=O)OCC(=O)Nc2cc(S(=O)(=O)N3CCOCC3)ccc2C)ccc1OCC(C)C | . | 9 | -19% | 1% | .
Cc1ccc(C(=O)N/N=C/C2=Cc3ccccc3OC2C)cc1 (stereo not given) | ? | -20 | 0% | ? | 3.2µM*
Cc1ccc(S(=O)(=O)N(C)Cc2ccc(C(=O)NN=C(CC(C)C)CC(C)C)cc2)cc1 | ? | -27 | ? | 16% | 10µM*
CCOc1ccc(C(=O)NC(=S)Nc2ccc(NC(=O)CC)cc2)cc1[N+](=O)[O-] | -7% | 0 | -117% | -1% | -32%
CCOC(=O)c1sc(NC(=O)CSc2nc3c(cc2C#N)CCCCCC3)c(C#N)c1C | 5% | 28 | 2% | ? | -11%
CCOC(=O)c1c(C)nc(C)c(C(=O)OCC)c1-c1ccc(O)c(OC)c1 | -4% | 24 | 3.7µM* | ? | 39%
COc1ccc(/C=N/NC(=O)c2[nH]c3ccc(C)cc3c2-c2ccccc2)c(C(=O)O)c1OC | -2% | 32 | ? | 5.8µM* | -10%
CCOC(=O)[C@]12CCCC=C1N(CCc1ccc(OC)c(OC)c1)C(=O)[C@H](CC(=O)NCCCCc1ccccc1)C2 | . | -57* | . | . | .
Cc1cc(CNCCN(C)C)c(C)n1-c1cc(S(=O)(=O)N2CCOCC2)ccc1N1CCCC1 | . | -6 | ? | 6% | .
CCN1CCN(S(=O)(=O)c2ccc(Cl)c(C(=O)N(C)Cc3ccc(C(C)(C)C)cc3)c2)CC1 | . | -1 | -4% | 23% | .
CSc1ncnc2c1ncn2CCCNc1ccc(C)c(C)c1 | . | 23 | . | . | .
CSc1nc(NC2CCCC2)c([N+](=O)[O-])c(NC2CCCC2)n1 | -9% | . | . | . | 0%
CC(C)c1ccc(NC(=S)NC2CCCCCC2)cc1 | 16µM* | ? | ? | ? | 2.2µM*
CCCN(CCC)CCCNC(=O)c1ccc(CS(=O)(=O)c2c(Cl)cccc2Cl)o1 | 5% | 5 | -4% | 16% | 16%
O=C(Nc1ccc2c(c1)OCCO2)c1ccc2nccnc2c1 | -25% | -7 | 1% | 7.3µM* | -30%
CC1=NN(C(=O)c2cc(C)nn2C)C(O)(C(F)(F)F)C1 (stereo not given) | ? | 16 | 0.52µM* | 3% | 11µM*

Compound activity (PubChem BioAssay)
